Spn MK inh: inhibitors of Streptococcus pneumoniae mevalonate kinase | purified MK, PK/LDH-coupled NADH absorbance 340 nm | inhibition, % at 10 µM | 0.48% of 65,000 active;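 active means ranked among the strongest by inhibition in the single 10 µM screen, a fixed top-ranked set picked for dose follow-up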
Autofluor 339: intrinsic fluorescence of library compounds, ex339/em460 – biochemical, MLSMR library, data from DPM-DC assay, artefact control, profiling panel. compound autofluorescence, ex339/em460 nm, NADH buffer; hits give high values; 1 = no-compound wells, NADH background. fluorescence fold increase at 10 µM. 5.5% of 65,000 active. AID 709;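 active means at 10 µM, mean starting fluorescence two-fold or more over control wells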;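 further: signal is the first read of a kinetic run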
A340 absorber: compound absorbs light at 340 nm; AID 708; 65,000 tested, under 10 active; fold change at 10 µM; compound absorbance at 340 nm, fold over control;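 active means at 10 µM dose, initial 340 nm absorbance at least 2 fold that of control wells; inactive means change under 2 fold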;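 further: initial absorbance extrapolated from kinetic A340 decline of NADH oxidation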
PMK inhibit: inhibitors of Streptococcus pneumoniae phosphomevalonate kinase | purified PMK, PK/LDH-coupled NADH absorbance 340 nm | inhibition, % at 10 µM | 0.49% of 65,000 active | AID 539;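 active means top-ranked compounds by inhibition in the single 10 µM screen, taking a fixed number of the strongest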
NADH coupling: inhibitors of enzymes used to reach an NAD/NADH endpoint. coupled PK/LDH NADH assays, four targets. IC50, µM (titrated, usually from 10 µM). 0.02% of 65,000 active;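 active means single-dose screening hits from any of four coupled enzyme assays that gave an IC50 when retested across doses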;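 further: the DPM-DC format reads NADH fluorescence rather than 340 nm absorbance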
Spn DPM-DC inh: blocks S. pneumoniae diphosphomevalonate decarboxylase; purified DPM-DC, PK/LDH coupled NADH fluorescence; calls only at 10 µM; 0.49% of 65,000 active;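 active means the 320 compounds with the highest percent inhibition in the single-dose primary screen, excluding strongly autofluorescent ones, cut at about 32% in these data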;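 further: kinetic rate of NADH fluorescence loss reporting ADP formed by the decarboxylase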
A number is an active result; . = inactive; / = no result given; + = active, no number. Hits are enriched below; roughly 6.3% of the tested compounds scored in any of these assays.

SMILES | Spn MK inh | Autofluor 339 | A340 absorber | PMK inhibit | NADH coupling | Spn DPM-DC inh
COc1cc2c(cc1OC)-c1cc(NC3CCCCCCC3)nc(=O)n1CC2 | . | 2.4 | . | . | . | .
O=C(Nc1ccc2nn(-c3ccccc3)nc2c1)c1ccc2c(c1)OCO2 | . | 2.6 | . | . | . | .
O=C(Nc1ccc(N2CCOCC2)c(Cl)c1)c1ncn[nH]1 | . | . | . | . | . | .
CCCNC(=O)c1c(N)n(-c2ccc3c(c2)OCO3)c2nc3ccccc3nc12 | . | . | . | . | . | .
Nc1cccc(-c2nc3ccc(N)cc3s2)c1 | . | 3.9 | . | . | . | /
CCOc1ccccc1NC(=O)CCSc1nc2n[nH]c(C)c2c(=N)n1-c1ccccc1Cl | . | . | . | . | . | .
FC(F)(F)c1cccc(N2CCN(Cc3ccoc3)CC2)c1 | 50 | . | . | . | . | .
CC1Cc2ccccc2C(=O)N1 (stereo not drawn) | . | . | . | . | . | .
COCCN(Cc1cc2cc3c(cc2[nH]c1=O)OCO3)C(=O)c1cccs1 | . | 2.72 | . | . | . | +
O=C(O)c1cc(S(=O)(=O)O)ccc1O | . | . | . | . | . | .
CCC(=O)N1CCN(CCN=Cc2c(O)n(C3CCCCC3)c(=O)n(C3CCCCC3)c2=O)CC1 | . | . | . | . | . | .
Cc1ccc(C(=O)c2coc3ccc(O)c(CN4CCN(C)CC4)c23)cc1 | . | . | . | . | . | .
CC(C)c1ccc(S(=O)(=O)N2CCN(C(=O)c3cccc(F)c3)CC2)cc1 | . | . | . | . | . | .
CCOC(=O)c1ccccc1NC1CC(=O)N(c2ccccc2C)C1=O (stereo not drawn) | . | 3.3 | . | . | . | /
COC(=O)C1=C(C)NC(C)=C(C(=O)OC)C1c1ccc(NC(C)=O)cc1 | . | 2.1 | . | . | . | .
c1cncc(Nc2nc(-c3cccs3)cs2)c1 | . | . | . | . | . | .
CCOC(=O)CNc1c(-c2ccc(Cl)cc2)nc2cnccn12 | . | 4.9 | . | . | . | /
COc1ncnc(OC)c1NC(=O)c1ccc(F)cc1 | 63 | . | . | . | . | .
O=c1[nH]c(=O)n(CCO)c2nnn(Cc3ccccc3)c12 | . | . | . | . | . | .
CCCOC(=O)NC(CC)COC(=O)Nc1cccc(C)c1C (stereo not drawn) | . | . | . | . | . | .
O=C1OC(Nc2ccc(F)cc2F)c2ccccc21 (stereo not drawn) | . | . | . | . | . | .
CC(=O)N1CCc2cc(S(=O)(=O)NC3CCCc4ccccc43)ccc21 (stereo not drawn) | . | . | . | 27.0 | . | .
CSc1nc2nc(-c3ccccc3)cc(C(F)(F)F)n2n1 | . | 3.83 | . | . | . | /
CN(C)c1ccc(-c2nnc(-c3ccc(S(=O)(=O)C(F)F)cc3)o2)cc1 | . | . | . | . | . | .
O=C(NCc1ccco1)c1cnn2c(C(F)F)cc(-c3ccccc3)nc12 | . | 2.1 | . | . | . | .
SMILES | Spn MK inh | Autofluor 339 | A340 absorber | PMK inhibit | NADH coupling | Spn DPM-DC inh
O=c1cc(NCCO)c2ccccc2o1 | . | . | . | . | . | .
CCOC(=O)c1cnn2c(C)cc(-c3ccc(F)cc3)nc12 | . | 2.2 | . | . | . | /
CCOc1ccccc1NC(=O)c1nc[nH]c1C(=O)Nc1ccccc1OCC | . | 5.25 | . | . | . | /
Cc1cc(C)n2nc3ccccc3c2n1 | . | . | . | . | . | .
COc1ccccc1-c1nc(C#N)c(N2CCN(c3cccc(Cl)c3)CC2)o1 | . | 3.52 | . | . | . | /
CCCn1c(CCC(=O)O)ccc1-c1cccs1 | . | . | . | . | . | /
Nc1c(S(=O)(=O)c2cccc(Cl)c2)c2nc3ccccc3nc2n1CCN1CCOCC1 | . | 3.88 | . | . | . | /
Cc1cc2n(n1)C(c1ccc(N(C)C)cc1)Nc1ccccc1-2 (stereo not drawn) | . | 3.71 | . | . | . | /
CCCNC(=O)c1c(N)n(-c2cc(OC)cc(OC)c2)c2nc3ccccc3nc12 | . | 2.5 | . | . | . | /
OCCNc1ncnc2c1ncn2Cc1ccccc1 | . | . | . | . | . | .
CCc1cc(=O)oc2cc(C)cc(OCc3nn[nH]n3)c12 | . | 3.83 | . | . | . | /
CC(=O)c1c(C)nc2nonc2c1N | . | 2 | . | . | . | .
CCOC(=O)N1CCC(NC(=O)c2cnn3c(C(F)(F)F)cc(-c4cccc(OC)c4)nc23)CC1 | . | 3.8 | . | . | . | /
COc1ccccc1/C=C/CN1CCOCC1 | 44 | . | . | . | . | .
Cn1c(/N=C/c2ccc3c(c2)OCO3)nc2ccccc21 | . | 2.09 | . | . | . | /
CCN(CC)CCCN(Cc1cc2cc(OC)ccc2[nH]c1=O)C(=O)Nc1ccc(F)cc1 | . | 2 | . | . | . | .
COC(=O)c1ccc(-c2nc(O)c3cnccn23)cc1 | . | . | . | . | . | .
CC1=C(C(=O)OC(C)C)C(c2cccnc2)C2=C(CCCC2=O)N1 (stereo not drawn) | . | 2.2 | . | . | . | /
COc1cc2cc(C(c3nnnn3C3CCCC3)N3CCCCCC3)c(=O)[nH]c2cc1OC (stereo not drawn) | . | . | . | . | . | .
O=C1CS/C(=N\C(=O)N2c3ccccc3Sc3ccccc32)N1 | . | . | . | . | . | .
CCOC(=O)CC1(CC(=O)OCC)NC(=O)c2c(C)sc(C(=O)OCC)c2N1 | . | 3 | . | . | . | /
COC(=O)Cn1c(=NC(=O)CSCC(=O)NC2CCCCC2)sc2cc(OC)ccc21 | . | 2.1 | . | . | . | /
COc1ccccc1N1CCN(Cc2ccc(OC)c(OC)c2OC)CC1 | 47 | . | . | . | . | .
CCOC(=O)CSc1nc(N)c(C#N)c(CC(C)C)c1C#N | . | . | . | . | . | .
C=CCN=C(NC#N)SCC(=O)c1cccc(OC)c1 | . | . | . | . | . | .
SMILES | Spn MK inh | Autofluor 339 | A340 absorber | PMK inhibit | NADH coupling | Spn DPM-DC inh
CCOC(=O)N1CCC(NC(=O)c2cc(C(=O)NC3CCCC3)ccc2CO)CC1 | . | . | . | . | . | .
O=C(NC1CCCCC1)c1cccnc1C(=O)O | . | . | . | . | . | .
CCOC(=O)c1sc2cccc(F)c2c1N | . | 2.7 | . | . | . | /
CC(C)CC1(C)NC(=O)N(CCN2C(=O)c3ccccc3C2=O)C1=O (stereo not drawn) | . | . | . | . | . | .
Cc1c(Cl)cccc1Nc1ccccc1C(=O)O | . | . | . | . | . | .
Cc1cc(NC(=O)CC23CC4CC(C2)CC(CC(=O)Nc2cc(C)on2)(C4)C3)no1 | . | . | . | . | . | .
CCn1c(=N)c(C(=O)OC)cc2c(=O)n3ccccc3nc21 | . | 3.7 | . | . | . | /
O=S(=O)(NCc1cn2ccccc2n1)c1cc(F)ccc1F | . | . | . | . | . | .

Compound activity from PubChem.
